These results are taken from PubChem BioAssay (NCATS).

Unmarked numbers belong to inactive results. Active and inactive are the calls of the source. No rule for the calls is given here.
Potency is read from the fitted curve at half-maximal effect.

The experiment relates to HIV-1 nucleocapsid protein NCp7 (binding to TG oligonucleotide). Kind of experiment: HIV Nucleocapsid (AID 346).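 Also: potency is for inhibitors that block NC binding and lower polarization.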 To be noted: HIV-1 NC / fluorescein-TGTGTGTG probe, fluorescence polarization. The essentials: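 Fluorescence polarization readout: labelled TG4xF oligo (10 nM) with 100 nM nucleocapsid protein, high-salt (250mM NaCl) Hepes pH 7.5 buffer containing zinc and fresh reducing agents. Compounds added by pin tool; incubation 1 hr, room temperature.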
Turning to `COc1ccc(Oc2ncc3nc(CCc4ccccc4)c(=O)n(CCC#N)c3n2)cc1`, the Potency was greater than 20 µM.

On to `CN(C)c1ccc(-c2nc(NCc3cccnc3)c3ccccc3n2)cc1`, for which the Potency is greater than 20 µM. For the compound `COc1ccc(NC(=O)N2CC[C@@]3(CCCN(C(=O)c4ccco4)C3)C2)cc1`, the Potency is greater than 20 µM.

With `COc1cccc(Cn2c(=O)c(-c3ccc(F)cc3)nc3cncnc32)c1`, the Potency is greater than 20 µM. Then `O=C(c1cnccn1)N1CCC2(CC1)CCN(c1ncccn1)CC2`, with greater than 20 µM. On to `c1ccc(-c2cccc(N3CCC4(CCNCC4)CC3)c2)cc1`, for which the Potency was greater than 20 µM. `CC(=O)N1CCC2(CCCN(c3ccncc3)C2)CC1`: the Potency is greater than 20 µM.

Turning to `COc1ccc(-c2nc3cnc(Nc4cccc(OC)c4)nc3n(Cc3cccs3)c2=O)cc1`, the Potency is 0.247 µM (active). In the case of `Cc1noc(C)c1C(=O)N1CCC2(CC1)CN(c1cccc(-c3ccccc3)c1)C2`, the Potency is greater than 20 µM.

Consider `O=C(Nc1ccccc1)N1CCC2(CCNCC2)CC1`, for which the Potency was greater than 20 µM.

`CS(=O)(=O)N1CCC[C@@]2(CCN(c3ccccc3)C2)C1`: the Potency was greater than 20 µM.

With `Cn1cccc1C(=O)N1CCC[C@@]2(CCN(C(c3ccccc3)c3ccccc3)C2)C1`, the Potency is greater than 20 µM.

Take `c1cncc(-c2ccc3ncnc(NCCN4CCOCC4)c3c2)c1`: the Potency is greater than 20 µM. As for `COc1cccc(Cn2c(=O)c(-c3ccc(Cl)cc3)nc3cncnc32)c1`, the Potency is greater than 20 µM.

As for `COCCNc1ccnc(-c2ccccc2CN(C)C)n1`, the Potency is greater than 20 µM. Turning to `c1ccc(CNc2nc(-c3cccnc3)nc3ccccc23)cc1`, the Potency is greater than 20 µM. In the case of `CC(=O)NCCNc1nc(-c2ccc(N(C)C)cc2)nc2ccccc12`, the Potency was greater than 20 µM. Take `COC(=O)N1CCC2(CCCN(C(=O)Nc3cccc(C#N)c3)C2)CC1`: the Potency was greater than 20 µM. As to `Cn1cccc1C(=O)N1CCC2(CCCN(Cc3ccc(C#N)cc3)C2)CC1`, the Potency was greater than 20 µM.

With `COc1ccc(-c2nc3cnc(Nc4ccccc4)nc3n(Cc3cccs3)c2=O)cc1`, the Potency is greater than 16 µM.

Take `O=c1c(-c2cccs2)nc2cnc(N3CCOCC3)nc2n1-c1ccccc1`: the Potency is greater than 20 µM. Consider `COc1ccc(Oc2ncc3nc(CCc4ccccc4)c(=O)n(C4CC4)c3n2)cc1`, for which the Potency was greater than 20 µM. Then `c1ccc(Nc2nc(-c3cccnc3)nc3ccccc23)cc1`, with greater than 20 µM; and `Cc1noc(C)c1-c1nccc(N(C)C)n1`, with greater than 20 µM. On to `COCC(=O)N1CCC[C@@]2(CCN(C(=O)Nc3cccc(C#N)c3)C2)C1`, for which the Potency is greater than 20 µM. Take `CC(=O)N1CCC2(CC1)CCN(c1ccncc1)CC2`: the Potency was greater than 20 µM. Take `CC(C)NC(=O)N1CCCC2(CCN(S(=O)(=O)c3ccccc3)CC2)C1`: the Potency is greater than 4 µM. Turning to `O=c1c(-c2cc(F)cc(F)c2)nc2cnc(N3CCNCC3)nc2n1-c1ccccc1`, the Potency is greater than 20 µM. Take `O=C(Nc1cccc(F)c1)N1CCC2(CC1)CCN(C(=O)c1ccncc1)CC2`: the Potency was greater than 20 µM. Then `Cc1noc(C)c1-c1nc(NCc2cccnc2)c2ccccc2n1`, with greater than 20 µM; and `COc1ccc(C(=O)N2CCC[C@@]3(CCN(CC(C)C)C3)C2)cc1`, with greater than 20 µM; and `O=c1c(-c2cc(F)cc(F)c2)nc2cnc(N3CCOCC3)nc2n1C[C@H]1CCCO1`, with greater than 20 µM. As to `CS(=O)(=O)Nc1cccc(-c2ccc3ncnc(NC4CCNCC4)c3c2)c1`, the Potency was greater than 20 µM.

As for `O=C(Oc1ccccc1)N1CCC2(CCCN(c3ccc(-c4ccccc4)cc3)C2)CC1`, the Potency is greater than 20 µM.

With `COCCn1c(=O)c(-c2ccc(OC)cc2)nc2cnc(OCc3ccccc3)nc21`, the Potency is greater than 20 µM. Regarding `COCC(=O)N1CCC2(CCN(Cc3ccncc3)CC2)CC1`, the Potency was greater than 20 µM.

Take `CN(Cc1ccco1)c1nc(-c2ccc3c(c2)OCO3)nc2ccccc12`: the Potency was greater than 20 µM. Then `COc1ccc2[nH]cc(CCNc3nc(-c4ccc(C(=O)N(C)C)cc4)nc4ccccc34)c2c1`, with greater than 20 µM.

Regarding `Cc1cnc(CNc2ncnc3ccc(-c4ccc(N(C)C)cc4)cc23)cn1`, the Potency was greater than 20 µM.
